In the library only some 2.4% were active in any assay of this set; here they are far more common.
D2 ag-1: agonists of human D2 dopamine receptor; P14416; HEK293 T-REx D2 cells, calcium flux agonist mode; activation, % at 2 µM; 340,000 compounds, 0.53% hits;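 active means activation over 3 SD above normal in the single-dose calcium agonist read, cut at about 30% in these data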; further: 0% is about no effect
Target sequence (P14416 whole entry, looked up): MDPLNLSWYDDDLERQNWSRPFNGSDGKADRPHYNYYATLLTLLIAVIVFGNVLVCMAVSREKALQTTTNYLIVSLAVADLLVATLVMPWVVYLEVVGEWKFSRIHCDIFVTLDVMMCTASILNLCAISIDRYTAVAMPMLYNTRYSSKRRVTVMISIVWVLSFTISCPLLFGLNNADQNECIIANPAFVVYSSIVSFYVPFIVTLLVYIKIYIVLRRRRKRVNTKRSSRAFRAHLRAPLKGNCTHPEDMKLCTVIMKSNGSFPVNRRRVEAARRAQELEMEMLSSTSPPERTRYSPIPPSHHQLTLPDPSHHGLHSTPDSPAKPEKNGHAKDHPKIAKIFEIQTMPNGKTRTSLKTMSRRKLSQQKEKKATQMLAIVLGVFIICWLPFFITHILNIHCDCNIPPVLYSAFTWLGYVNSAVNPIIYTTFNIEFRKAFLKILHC
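Agonism is scored from calcium flux in a force-coupled, inducible HEK293 cell line expressing D2, read kinetically for 180 s after compound addition against dopamine controls.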
D2 ag-2: agonists of human D2 dopamine receptor (beta-arrestin); DiscoveRx PathHunter D2 beta-arrestin, luminescence, 90 min; 100% = 57 uM dopamine signal; 360,000 compounds, 0.084% hits; activation, % (concentration not given with the values); P14416; in the data active means activation above about 40%
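DiscoveRx PathHunter D2 beta-arrestin cells (2,100/well) attached overnight, then compound-stimulated 90 min at 37 C in HBSS/10 mM HEPES/0.1% Tween-20 buffer; beta-galactosidase complementation read by luminescence after 1 h at ambient temperature. Dopamine 57 uM final (EC100) as control.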
D2 antag: antagonizes the human D2 dopamine receptor; P14416; HEK293 TREx D2 cells, calcium flux, dopamine EC80; inhibition, % at 10 µM; 340,000 compounds, 2% hits; in the data active means inhibition above about 30%; inactive means below that, where a call was filed; further: 0% is about no effect
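Measurement of antagonist activity uses fluorescent calcium dye in inducible HEK293 T-REx D2 cells: 10 s baseline, compound addition with 180 s read, EC80 dopamine addition with a further 180 s read.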
D2 PAM-1: D2 dopamine receptor (human) potentiation. P14416. HEK293 T-REx D2, calcium flux, EC20 dopamine potentiation. potentiation, % at 10 µM. 340,000 compounds, 0.34% hits;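 active means potentiation over 3 SD above the plate norm, cut at about 30% in these data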; further: 0% is about no effect
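Potentiation of an EC20 dopamine calcium response measured kinetically over 180 s, after a preceding 180 s compound-only read flagging agonists. Cells: inducible Hek293 Trex D2 line, 4000/well, cultured overnight at 30 C before dye loading.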
D2 PAM-2: potentiates the human D2 dopamine receptor allosterically | DiscoveRx D2 beta-arrestin cells, luminescence, 90 min; 100% = 57 uM dopamine signal | potentiation, % (concentration not given with the values) | AID 624464 | P14416 | 360,000 compounds, 0.23% hits; in the data active means potentiation above about 50%
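D2 cells co-treated with compound plus 50 nM dopamine (EC20) for 90 min at 37 deg C to detect potentiation. Beta-arrestin recruitment was read as enzyme-fragment luminescence after 1 h at ambient temperature. Full response was set by 57 uM dopamine.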
* = called active by the depositor; ? = inconclusive; . = no result shown.

SMILES	D2 ag-1	D2 ag-2	D2 antag	D2 PAM-1	D2 PAM-2
COC(=O)[C@@]1(Cc2ccc(OC)cc2)[C@@H]2C(=CC(=O)[C@H]2CC(=O)C(=O)N2CCCC2)CN1C(=O)c1ccccc1	0	0	38*	11	6
CCN(CC)S(=O)(=O)c1ccc(C(=O)OCn2nnc3ccccc3c2=O)cc1	1	3	7	75*	1
FC(F)(F)c1ccnc(N2CCN(Cc3cnc(-c4ccccc4)[nH]3)CC2)c1	0	1	90*	-24	-20
Cc1nn(S(=O)(=O)c2cccc([N+](=O)[O-])c2)c(C)c1Br	-1	12	2	1	62*
O=C1c2ccccc2NC2CCCCCN12 (centres undefined)	-1	1	0	30*	-16
N/C(=N\OC(=O)c1cccs1)c1ccccc1	0	11	-8	-2	?
N/C(=N\OC(=O)c1ccc(F)cc1)c1cccc([N+](=O)[O-])c1	0	?	-1	3	65*
O=C(NC1CCN(Cc2ccccc2)CC1)c1ccc(Cl)cc1Cl	1	1	61*	-20	-86
CC(=O)Nc1sc(NC(=O)c2ccccc2)nc1-c1cccs1	0	4	-14	-7	-1
CCOc1ccc(C2/C(=C(/O)c3ccc(Cl)cc3)C(=O)C(=O)N2CCCN(C)C)cc1OC (centres undefined)	0	.	45*	5	.
Cc1cccc(C(C(=O)NC2CCCCC2)N(C(=O)c2csnn2)C2CC2)c1 (centres undefined)	1	-2	-10	-28	-5
COc1ccc(S(=O)(=O)N2CCCCC2)cc1NC(=O)Cc1cccs1	0	-1	38*	-11	10
CC[C@@]12C(=O)N(c3cccc(C)c3)C(=O)N1[C@H](c1ccc(OC)cc1)[C@@H]1C(=O)N(C(C)(C)C)C(=O)[C@@H]12	0	-3	14	4	-12
Cn1nnnc1Sc1ncnc2scc(-c3ccc(C(F)(F)F)cc3)c12	-1	.	1	-5	.
Cc1onc(-c2ccccc2)c1C(=O)NCC1CCCO1 (centres undefined)	-1	-3	-18	3	-1
COc1ccccc1NCC(O)COc1ccc(C(C)(C)C)cc1 (centres undefined)	0	4	7	0	1
CSc1nnc(C)c(=O)n1COC(=O)c1ccccc1	0	-1	-4	6	5
COc1ccc(N2CCN(CCCNC(=O)Cn3c(=O)c4cccn4c4cccnc43)CC2)cc1	8	1	-17	-23	-10
Cc1cc(NC(=O)CSc2ccccc2)no1	-1	-2	2	6	-22
COc1ccc([N+](=O)[O-])cc1NC(=O)C(C)c1ccccc1 (centres undefined)	0	0	32*	-3	5
CN(CCNC(=O)c1ccc(/C=N/O)nc1)Cc1ccccc1	1	-6	61*	-26	-36
COc1ccccc1NC(=O)Nc1nc(CC(=O)Nc2cc(F)ccc2F)cs1	0	-2	14	-5	56*
Cc1nn2c(NCCOCCO)c3c(nc2c1-c1ccccc1)CCCC3	.	-7	.	11	-7
S=C(Nc1ccc2c(c1)OCO2)NC1CCN(Cc2ccccc2)CC1	0	-3	59*	-26	-17
CN(Cc1cnn(C)c1)C(=O)C1CCC(=O)N(Cc2cccc(C(F)(F)F)c2)C1 (centres undefined)	.	-2	.	.	10
SMILES	D2 ag-1	D2 ag-2	D2 antag	D2 PAM-1	D2 PAM-2
Cc1[nH]c2ccc(C(=O)NCCCN3CCCCCC3)cc2c1C	1	2	62*	-13	-38
CC(C)c1nc2sc3c(NCc4ccco4)ncnc3c2c2c1COC(C)(C)C2	0	-7	4	4	0
CC1=C(C(=O)Nc2ccc(Cl)cc2)C(c2ccccc2C)n2ncc(C(=O)Nc3ccc(C)cc3)c2N1 (centres undefined)	1	.	.	20	.
CC(Cc1ccccc1)C(=O)NCc1ccncc1 (centres undefined)	1	-1	-25	2	-19
O=C(CC1SC(N2CCOCC2)=NC1=O)Nc1ccccc1Cl (centres undefined)	-1	0	40*	-25	-7
Cc1cc2ncn(/N=C/c3ccc([N+](=O)[O-])s3)c2cc1C	3	13	1	13	71*
COc1ccccc1N1CCN(CC(O)COc2ccc3c(c2)CCC3)CC1 (centres undefined)	23	2	80*	-20	-34
Cc1cccn2c(=O)nc(SCC(=O)N3CCCCCC3)nc12	0	1	31*	-9	-19
CC(=O)Nc1cccc(NC(=O)CSc2nnc(Cc3cccn3C)n2-c2ccc(F)cc2)c1	-3	-3	49*	-2	-19
CCc1ccccc1NC(=O)NC1CCCCC1	.	-2	.	.	-28
O=[N+]([O-])c1ccc(C[n+]2ccc(Cc3ccccc3)cc2)cc1	0	13	3	-1	10
CS(=O)(=O)N1CCCC(C(=O)NCCc2ccccc2)C1 (centres undefined)	0	0	-11	-5	-15
COc1cccc(-c2cc(N3CCN(C(=O)c4ccoc4)CC3)n3nc(-c4cccc(Cl)c4)cc3n2)c1	.	0	.	.	.
COc1cc(OC)cc(C(=O)Nc2ccccc2N2CCOCC2)c1	0	-3	1	20	-8
COCCNc1nc2c(c(=O)n(C)c(=O)n2C)n1Cc1cccc(C)c1	1	1	-6	8	1
COc1ccccc1N1C(=O)CSC1=S	0	-3	-2	32*	-3
COc1ccccc1CCC(=O)Nc1ccc(OC)c(S(=O)(=O)N2CCCCC2)c1	-1	-3	-14	-1	-1
CCOC(=O)c1ccc(NC(=O)c2cccc(S(=O)(=O)N3CCOCC3)c2)cc1	1	6	-1	3	18
O=C(CSc1nc2c(c(=O)[nH]1)CCC2)Nc1ccc(F)cc1	1	-2	-14	-12	-1
Cc1ccc(N/C(N)=N/c2nc(C)cc(N3CCCCC3)n2)c(C)c1	8	6	35*	-19	-18
C=CCNC(=O)Nc1cc(Cl)ccc1OC	1	-4	38*	-13	-9
COc1ccc(Cl)cc1S(=O)(=O)n1cnc2ccccc21	-1	-4	79*	12	13
N#CC(Cc1cccs1)c1nc2ccccc2[nH]1 (centres undefined)	.	-2	.	.	-10

Assay outcomes: PubChem, National Center for Advancing Translational Sciences (NCATS)
